# From PubChem BioAssay (NCATS)
# Results filed as inconclusive are left out. Values without a mark were called inactive. Calls of active or inactive are those of the source. Calls come from the whole dose curve; as a rule, active = well fitted inhibition curve with a large enough effect; inconclusive = small, poorly fitted or top-dose-only effect, or effect the other way; inactive = no such curve, though single readings can be large or run the other way.
# Assay: Quantitative high throughput screen for delayed death inhibitors of the malarial parasite plastid, 96 hour incubation (AID 488745); note: nearly all actives have a fitted effect of over 70% in size;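 for activity change, negative = inhibition: luciferase-expressing P. falciparum in erythrocytes at 2% hematocrit and 0.1% parasitemia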
# Conditions: Plasmodium falciparum growth; series mostly up to 28.7 µM; activity change, negative = inhibition: at the top concentration
# Summary of the method: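 Growth of reporter-bearing P. falciparum in red cells is measured after 96 h with compound, covering two erythrocytic cycles. Luminescence from the integrated luciferase serves as the growth signal.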
# % is set by controls: 0 for no effect and ±100 for the full control effect; potency is the fitted concentration of half-maximal effect.
SMILES,"activity change, negative = inhibition [%]",Potency
C=CC(N)CCC(=O)O (configuration not stated),2.07,–
O=C(O)c1cc(=O)c2c(Cl)cc(Cl)cc2[nH]1,-11.9,–
c1ccc(-c2ccccn2)nc1,1.89,–
CN1CCC[C@H]1c1cccnc1,-2.36,–
O=c1[nH]c2cc([N+](=O)[O-])c([N+](=O)[O-])cc2[nH]c1=O,-10.2,–
CO/N=C(\C(=O)N[C@@H]1C(=O)N2C(C(=O)O)=C(COC(C)=O)CS[C@H]12)c1csc(N)n1 (stereo in doubt),-0.0517,–
Cc1ccc(C(=O)O[C@H](C(=O)O)[C@@H](OC(=O)c2ccc(C)cc2)C(=O)O)cc1 (tested in a mixture with another compound),5.79,–
Brc1c(Br)c(Br)c2n[nH]nc2c1Br,0.566,–
C[N+](C)(CCCCCC[N+](C)(C)CCCN1C(=O)c2cccc3cccc(c23)C1=O)CCCN1C(=O)c2cccc3cccc(c23)C1=O,–,928 nM (active)
CC1(C)CCC=[N+]1[O-],0.36,–
NCCCCC(=O)O,-3.07,–
S=C(S)OC1CC2CC1C1CCCC21 (configuration not stated),-2.89,–
O=C(O)CC1CCCc2ccccc2C1O (configuration not stated),21.3,–
O=C(O)CNC(=O)C(CS)Cc1ccccc1 (configuration not stated),2.62,–
NCCCCCCCCCCN,7.29,–
NCCSSCCN,-6.06,–

SMILES,"activity change, negative = inhibition [%]",Potency
CN1C2CCC1CC(OC(=O)C(O)c1ccccc1)C2 (configuration not stated),-0.607,–
Cn1c(=O)c2[nH]c(-c3ccccc3)nc2n(C)c1=O,10.2,–
CC1CN(S(=O)(=O)c2cccc3cnccc23)CCN1 (configuration not stated),-13.1,–
N=C(N)SCCc1ccc(CCSC(=N)N)cc1,8.55,–
CN[C@H](CC(C)C)C(=O)N[C@H]1C(=O)N[C@@H](CC(N)=O)C(=O)N[C@H]2C(=O)N[C@H]3C(=O)N[C@H](C(=O)N[C@H](C(=O)O)c4cc(O)cc(O)c4-c4cc3ccc4O)[C@H](O)c3ccc(c(Cl)c3)Oc3cc2cc(c3O[C@@H]2O[C@H](CO)[C@@H](O)[C@H](O)[C@H]2O[C@H]2C[C@](C)(N)[C@H](O)[C@H](C)O2)Oc2ccc(cc2Cl)[C@H]1O,-2.78,–
O=C(O)[C@@H]1C[C@@H](C(=O)O)N1,-0.413,–
CCCCCCCCCCCCCCCC(=O)NCC(COP(=O)([O-])OCC[N+](C)(C)C)OCC (configuration not stated),1.64,–
C=C/C(C)=C/[C@@]1(C)SC(=O)C(C)=C1O,-5.48,–
CC(=O)N[C@H](C(=O)O)C(C)(C)SN=O,20.6,–
NC(=O)C(=O)O,-0.67,–
O=C(O)c1cc(=O)c2ccccc2[nH]1,-12,–
COc1cc(C(O)CO)ccc1OS(=O)(=O)O (configuration not stated),-22.1,–
C[C@@H](CN1CCC(Cc2ccccc2)CC1)[C@@H](O)c1ccc(O)cc1,4.57,–
OCC1O[C@H](O)C(Cl)C(O)C1O (some centres not stated),23.8,–
CC(=O)SCC[N+](C)(C)C,-12.4,–
O=C1O/C(=C/Br)CCC1c1cccc2ccccc12 (configuration not stated),-23.8,–
